From PubChem
An excerpt weighted towards active compounds, which were near 3.9% of everything screened.
BoNT-A LC inh2 – BoNT A light chain protease inhibition; multiplex microsphere protease substrate cleavage, flow cytometry; inhibition, % at 10 µM; 0.17% of 360,000 active; AID 588499
Anthrax LF inh2 – inhibitors of Bacillus anthracis lethal factor protease. P15917. multiplex microsphere protease cleavage assay, LF. inhibition, % at 10 µM. 0.12% of 360,000 active. AID 588501
BoNT-F LC inh – blocks Botulinum neurotoxin F light chain protease; Multiplex microsphere protease cleavage assay, flow cytometry; inhibition, % at 10 µM; 0.22% of 360,000 active; AID 588497; in the data active = inhibition above about 35%, passing the limit was not always enough; inconclusive = no clear call, values can overlap the other calls
Bead autofluor – counter-screen for toxin protease inhibitors: compound fluorescence. AID 624483. fluorescence intensity (no concentration beside the values). 3.1% of 360,000 active. compound autofluorescence counterscreen, microsphere flow cytometry; stronger effect = higher value; in the data active = fluorescence intensity above about 16000; inconclusive = no clear call, values can overlap the other calls
BH1578 lux ind – quorum light induction in luxS cqsA deficient V. cholerae. V. cholerae BH1578 lux reporter, luminescence, 6 h. activation, % at 18.7 µM. 0.16% of 350,000 active. AID 588436; in the data active = activation mostly above about 9.7%, no sharp cut-off; inconclusive = no clear call, values can overlap the other calls; inactive = mostly below about 3.7%
MazEF act – increases E. coli MazEF RNase cleavage of RNA. P0AE70. FAM/BHQ RNA-DNA oligo cleavage fluorescence, 5 h. activation, % at 20 µM. 0.32% of 350,000 active; in the data active = activation above about 50%
Target sequence (P0AE70 whole entry, looked up): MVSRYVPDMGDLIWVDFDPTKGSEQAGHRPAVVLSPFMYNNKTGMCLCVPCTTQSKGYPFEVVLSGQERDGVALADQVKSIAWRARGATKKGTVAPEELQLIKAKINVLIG
Hits are given with their value; n = inactive; u = inconclusive; x = no result given. Cut-off read from the data, not from the text of the source, unless noted: active = inhibition above about 30%; inconclusive = no clear call, values can overlap the other calls; inactive = below that.

SMILES	BoNT-A LC inh2	Anthrax LF inh2	BoNT-F LC inh	Bead autofluor	BH1578 lux ind	MazEF act
COc1ccc(NC(=O)C(C)N2C(=O)c3ccccc3S2(=O)=O)c(OC)c1 (stereo not given)	u	u	u	u	n	n
CCc1c(O)nc(SCC(=O)c2ccccc2)n(-c2ccccc2)c1=O	n	n	u	n	n	n
CCNC(=O)COC(=O)C1CCC(=O)N(c2ccc(OC)cc2)C1c1ccc(OC)cc1 (stereo not given)	n	n	n	21386	n	n
O=C(Cn1c(-c2ccccc2)noc1=O)Nc1ccc(N2CCCCCC2)cc1	n	n	n	25078	n	n
O=C(NCc1ccco1)c1ccccc1Br	n	n	n	n	n	n
Cc1c(NC(=O)c2ccc(N(C)S(C)(=O)=O)cc2)c(=O)n(-c2ccccc2)n1C	n	n	n	n	n	n
CC(C)Cc1ccc(CN2CCCC(NC(=O)CSc3nncn3C)C2)cc1 (stereo not given)	n	n	n	n	n	x
Nc1cc(=O)[nH]c(SCC(=O)Nc2ccc(F)c(Cl)c2)n1	n	n	n	21150	n	n
COc1ccc(C)cc1NC(=O)c1ccc2c(c1)OCO2	n	n	n	21822	n	n
O=C(Nc1ccccc1C(=O)O)c1cc(S(=O)(=O)N2CCCCCC2)ccc1Cl	n	n	n	n	n	n
CC1(C(=O)NS(=O)(=O)c2ccccc2Cl)CCN1C(=O)COc1ccc(Cl)cc1 (stereo not given)	n	n	n	n	n	x
Cn1c(=O)c2c(nc(-n3ccnc3)n2Cc2ccccc2)n(C)c1=O	n	n	n	n	n	n
COc1cc(OC)nc(NC(C)=O)n1	n	n	n	23958	n	n
CC(=O)NCCn1c(C)cc2ccccc21	n	n	n	n	n	n
CCN(Cc1ccccc1)C(=O)Cn1c(=O)n(CC(=O)NCc2ccco2)c(=O)c2sccc21	n	n	n	21886	n	n
COc1cc(OC)cc(-c2nc3cc(C)ccc3o2)c1	n	n	n	22263	n	n
CN1CCN(C=Nc2nc3ccccc3nc2N2CCCC2)CC1	n	n	n	n	n	n
Oc1ccccc1-c1nc(NCc2ccco2)c2ccccc2n1	n	n	u	u	x	119.5
COc1cc(OC)c(C(=O)Nc2ccc(S(=O)(=O)Nc3ncccn3)cc2)cc1OC	n	n	n	21604	n	n
COc1cccc(CN2CCSCC2)c1OC	n	n	n	n	n	n
O=C(NCCN1CCOCC1)c1cccc(S(=O)(=O)N(Cc2ccccc2)c2ccccc2)c1	n	n	n	n	n	n
Cc1ccc2c(C)c(C(=O)Nc3ccc(S(=O)(=O)Nc4onc(C)c4C)cc3)oc2c1	n	n	n	n	n	n
COc1ccc(OC)c(C2C3CN(C(C)C)CC=C3C(C#N)=C(N)C2(C#N)C#N)c1 (stereo not given)	n	n	n	n	n	n
O=C(NCc1ccc2c(c1)OCO2)c1cccc(Cl)c1	n	n	n	n	n	n
O=C(CCS(=O)(=O)c1ccc(Br)s1)NCc1ccc2c(c1)OCO2	u	n	n	22950	n	n
SMILES	BoNT-A LC inh2	Anthrax LF inh2	BoNT-F LC inh	Bead autofluor	BH1578 lux ind	MazEF act
COc1ccccc1CC(=O)Nc1ccccc1C(=O)O	n	n	n	n	n	n
Cc1c(C(=O)Nc2ccc(F)cc2)oc2ccc(S(=O)(=O)N3CCCC3)cc12	n	n	n	n	n	n
O=C(NCC1CCCO1)c1ccc(CS(=O)(=O)c2ccc(Cl)cc2)o1 (stereo not given)	n	n	n	22230	n	n
C=CCn1c(O)c(C(C)=NCCN2CCOCC2)c(=O)[nH]c1=O	n	n	n	21797	n	n
CCCCn1c(O)c(C(CC)=Nc2ccc(OCC)cc2)c(=O)[nH]c1=O	n	n	n	16712	n	55
COc1ccc(OCCCC(=O)Nc2ccc3c(c2)OCO3)cc1	n	n	n	16175	n	n
Cc1ccc(S(=O)(=O)Nc2ccc(Nc3nccn4c(-c5ccc6ccccc6c5)cnc34)cc2)cc1	n	n	n	n	n	x
Cc1ccc2c(c1)=N/C(=N\c1[nH]c(O)c3ccccc13)N=2	n	n	n	n	n	58
